HP1b chromo inh – HP1-beta chromodomain-methylated histone interaction inhibition. 0.56% of 390,000 active. AID 540317. Potency, µM (series often up to 114 µM), hits mostly inhibitors. AlphaScreen HP1-beta / biotin-H3K9me3 peptide binding; note: nearly all actives have a fitted effect of over 70% in size
Target sequence (P83916 whole entry, looked up): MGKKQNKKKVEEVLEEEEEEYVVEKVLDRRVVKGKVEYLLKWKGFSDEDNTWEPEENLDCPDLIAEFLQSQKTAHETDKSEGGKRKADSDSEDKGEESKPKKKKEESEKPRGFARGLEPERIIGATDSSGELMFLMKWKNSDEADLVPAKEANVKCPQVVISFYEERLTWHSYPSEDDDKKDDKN
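AlphaScreen: HP1-beta (50 nM) preformed 30 min with biotin-H3(1-18)K9me3 peptide (50 nM) in PBS pH 7.4, 0.01% Tween-20. Compound added for 30 min at RT, then streptavidin donor/nickel chelate acceptor beads (10 ug/mL) for 30 min.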
JMJD2A Tudor inh – blocks the human JMJD2A Tudor domain; O75164; AlphaScreen JMJD2A-Tudor / H3K4me3 peptide binding; Potency, µM (series often up to 114 µM), hits mostly inhibitors; 4.4% of 390,000 active; note: nearly all actives have a fitted effect of over 50% in size
BAZ2B block – BAZ2B (human) inhibition; 4.4% of 360,000 active; AlphaScreen BAZ2B-H3K14Ac peptide displacement; Potency, µM (series often up to 114 µM), actives largely listed as inhibitors; note: nearly all actives have a fitted effect of over 60% in size
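AlphaScreen displacement: compounds (up to 110uM) incubated 30 min at room temperature with a preformed 50 nM BAZ2B/50 nM biotinylated H3K14Ac peptide complex in PBS pH 7.4 with Tween-20. Donor and acceptor beads at 10 ug/mL final added, 20 min light-protected before reading.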
L3MBTL1 block – inhibitors of human L3MBTL1; 0.66% of 230,000 active; Potency, µM (titrated, usually from 57.1 µM), actives largely listed as inhibitors; AlphaScreen L3MBTL1–H3K9me1 peptide binding; note: nearly all actives have a fitted effect of over 60% in size
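L3MBTL1 50 nM + b-AHA-H3(1-15)K9me1 75 nM, 30 min RT; compound added, 30 min RT; streptavidin donor/Ni-chelate acceptor beads 10 ug/mL each final, 30 min RT dark; AlphaScreen read.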
G9a inh – blocks human histone lysine methyltransferase G9a; Q96KQ7; G9a H3K9 monomethylation, AlphaScreen, 2 h; Potency, µM (titrated, usually from 102 µM), hits mostly inhibitors; 8.8% of 350,000 active; AID 504332; note: nearly all actives have a fitted effect of over 75% in size
Target sequence (Q96KQ7 913-1193 limits assumed): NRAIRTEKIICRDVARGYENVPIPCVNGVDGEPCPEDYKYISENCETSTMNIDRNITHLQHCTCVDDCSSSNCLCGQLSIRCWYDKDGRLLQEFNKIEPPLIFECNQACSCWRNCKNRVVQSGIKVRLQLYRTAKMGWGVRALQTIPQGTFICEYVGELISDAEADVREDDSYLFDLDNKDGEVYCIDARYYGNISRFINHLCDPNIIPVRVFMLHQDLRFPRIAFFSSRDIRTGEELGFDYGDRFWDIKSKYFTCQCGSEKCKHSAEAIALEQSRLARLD
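Chemiluminescent proximity detection of H3K9 monomethylation, read after 10 min bead incubation in the dark. Reaction: 20 nM G9a, 500 nM biotin-H3K9 peptide, 20 uM SAM cofactor, 2 h, room temperature, following 15 min enzyme-compound preincubation.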
Sfp PPTase inh – inhibitors of Bacillus subtilis Sfp phosphopantetheinyl transferase. Q9F4F7. Biochemical Sfp PPTase activity, qHTS. Potency, µM, hits mostly inhibitors. 3.5% of 310,000 active. AID 1490;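 note: the enzyme is Sfp with the accession as filed and its product quenches rhodamine fluorescence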
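Fluorescence-quenching assay with 15 nM Sfp, 5 uM rhodamine-CoA and 12.5 uM BHQ-2-labelled ybbR peptide in pH 7.6 Hepes/MgCl2 buffer. Enzyme was pre-incubated with compound for 15 min at room temperature. Rate was taken from the 30-min fluorescence change (525/598 nm).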
A number is an active result; i = inactive; ? = inconclusive; nt = no result shown; [ ] = another dose, or the depositor's remark. Only some compounds are listed: those with a hit (about 12% of all), similar ones and a draw of the others. Calls come from the whole dose curve; as a rule, active = well fitted curve in the direction sought with a large enough effect; inconclusive = small, poorly fitted or top-dose-only effect, or another doubt; inactive = no such curve, though single readings can be large; an effect the other way counts as inactive or inconclusive.

SMILES	HP1b chromo inh	JMJD2A Tudor inh	BAZ2B block	L3MBTL1 block	G9a inh	Sfp PPTase inh
Cc1cc(C)n(C(C)Sc2ccccc2)n1 (stereo not given)	i	i	i	i	i[2.33 µM]	nt
COc1ccc(CCNC(=O)Cc2ccc(NS(=O)(=O)c3ccc(F)cc3)cc2)cc1OC	i	i	i	i	i	nt
COc1ccc(Cn2c3nc4ccccc4nc3c3c(=O)n(Cc4ccco4)cnc32)cc1	nt	nt	?	nt	i[12.7 µM]	4.5µM
CC1CCC(NC(=O)c2ccc3c(c2)N(Cc2ccccc2)C(=O)c2ccccc2S3(=O)=O)CC1 (stereo not given)	i	i	i	nt	i	nt
COc1cc(C(=O)Nc2ccc(NC(=O)c3ccccc3)nc2)cc(OC)c1OC	i	i	?	nt	i	i
CCN1CCN(C(=O)c2ccccc2Nc2ccc(SC(F)F)cc2)CC1	i	i	i	i	50.1µM	i
CC(C)(C)C(=O)Nc1ccccc1C(=O)NCCCn1ccnc1	i	50µM	18µM	i	i	i
CC(=O)Nc1ccc(SC(C)C(=O)NC(N)=O)cc1 (stereo not given)	i	i	i	nt	40µM	i
O=C(CSc1nc2c(c(=O)[nH]1)CN(Cc1ccc(F)cc1)CC2)Nc1cccc(C(F)(F)F)c1	i	i	i	nt	i	nt
Clc1cccc(Sc2ccc(-c3ccccn3)s2)c1	i	i	i	i	i	i
CC(NC(=O)Cc1ccccc1)C1COc2ccccc2O1 (stereo not given)	i	i	i	i	i	i
CCCn1cnc2c(c1=O)c1nc3ccccc3nc1n2Cc1ccccc1OC	nt	nt	i	i	i	i
COc1ccc(/C=N/NC(=O)CCN2CCN(c3ccccc3)CC2)c(OC)c1OC	i	i	i	i	i	i
Oc1ccc(-c2nc(=S)[nH][nH]2)cc1	i	5.01µM	i	i	1.26µM	?
Cc1cc2ccccn2c1C(=O)c1nc(N2CCOCC2)ncc1Cl	i	?	?	i	71µM	i
O=C1CCCc2c1cc(C(=O)NC1CCSC1=O)c(=O)n2-c1ccccc1 (stereo not given)	i	i	i	nt	?	50µM
CCOC(=O)C1CCCN(C2=NC(=O)/C(=C/c3ccc(N(C)C)cc3)S2)C1 (stereo not given)	i	i	44.7µM	nt	39.8µM	i
CCCCN1C(=O)NC2NC(=O)NC21 (stereo not given)	i	?	20µM	i	25.1µM	i
CCc1cc2cc(C)cc(C)c2[nH]c1=S	i	8.91µM	?	nt	1.41µM	56.2µM
CC1(C)C(O)C=C[C@@]2(C)C1CC(=O)O[C@@]1(C)C3=CC(=O)OC(c4ccoc4)[C@]3(C)CCC21 (stereo not given in full)	nt	nt	nt	nt	i[2.33 µM]	i
COC(=O)CSc1nc(C(C)C)nc2ccccc12	i	i	i	i	i	i
COc1ccc(CCNc2nc(SCc3cccc(Cl)c3)nc3ccccc23)cc1OC	i	i	i	nt	i	nt
CCCC(=O)NCc1ccc2c(c1)cc(C)n2C	i	i	i	i	i	?
Cc1cc(OC(C)C(=O)NCCCN2CCOCC2)c2c(C)cc(=O)oc2c1 (stereo not given)	79.4µM	i	i	nt	i[0.0925 µM]	i
CN1C(=O)/C(=C2/C=CC=CN2C)OC1=S	?	i	i	i	32µM	56µM
SMILES	HP1b chromo inh	JMJD2A Tudor inh	BAZ2B block	L3MBTL1 block	G9a inh	Sfp PPTase inh
COc1ccccc1NC(=S)NCc1ccccn1	i	i	i	i	?	i
COc1ccc2ccccc2c1C(=O)/C=C\c1ccoc1	?	?	28µM	i	45µM	7.9µM
Cc1cc(/C=N/Nc2ccc([N+](=O)[O-])cn2)c(C)n1-c1ccc(C(=O)O)cc1	i	?	50µM	nt	50µM	56µM
CCC(C)NC(=O)c1c(C)oc2nc(C)nc(N3CCOCC3)c12 (stereo not given)	i	i	i	nt	i	nt
O=C(NCc1ccccn1)Nc1ccc2c(c1)OCO2	i	i	i	i	i	79µM
O=[N+]([O-])c1ccccc1Oc1ccc(S(=O)(=O)N2CCOCC2)cc1	i	i	i	i	i[12.7 µM]	nt
Cc1cccc(-c2nnn3c2nc(NCCc2ccc(S(N)(=O)=O)cc2)c2cc(Cl)ccc23)c1	i	i	i	nt	i	nt
c1ccc2c(c1)nc(NCCN1CCOCC1)c1nncn12	i	i	i	i	50µM	i
Cc1ccccc1C(=O)NNS(=O)(=O)c1cccc([N+](=O)[O-])c1	i	i	i	i	nt	i
Cc1nn(-c2ccc(F)cc2)c(-n2cccc2)c1C(=O)N1CCN(C(=O)c2ccco2)CC1	i	i	i	nt	i	i
COc1ccc(CNCc2ccncc2)c(OC)c1	i	i	i	i	nt	i
COc1cc2ccccc2cc1C(=O)NC(=S)Nc1cccc(C(=O)O)c1	i	i	79.4µM	i	?	i
COc1cc(OC)cc(C(=O)NCC(=O)OCC(=O)N2c3ccccc3NC(=O)C2(C)C)c1	i	i	?	i	i	i
COc1ccc(C(=O)N/N=C/c2ccc(N3CCOCC3)o2)cc1OC	i	i	i	nt	8.9µM	3.5µM
CC(=O)C(Sc1ccc2nnc(-c3cccnc3)n2n1)C(C)=O	i	i	nt	nt	71µM	i
CC(C)COc1ccc(C(=O)OCCN2CCCCC2)cc1	i	i	i	nt	i[2.33 µM]	i
CC(C)OC(=O)CC(=O)CSc1nc2c(cc1C#N)CCC2	i	i	i	i	44.7µM	i
Cc1ccc(NC(=O)NCC(c2ccccc2)N(C)C)cc1 (stereo not given)	i	i	i	nt	i	i
COc1ccc2sc(N(CCCN(C)C)C(=O)c3ccc(S(=O)(=O)N4CCCC4)cc3)nc2c1	i	i	i	i	?	nt
CCOC(=O)c1c(NC(C)=O)sc(/C(C)=N/Nc2ccc(C(=O)O)cc2)c1C	i	i	?	nt	32µM	i
CCCCn1c(NC(=S)Nc2ccccc2)nc2ccccc21	?	40µM	7.9µM	18µM	i	i
Cc1cc(NC(=O)CSc2nc(-c3cccs3)nc3ccccc23)no1	i	i	i	i	i[12.7 µM]	nt
O=C1CC(=O)Nc2cc(S(=O)(=O)Nc3cccc(C(F)(F)F)c3)ccc2N1	i	i	i	nt	i	i
Clc1ccc(-c2csc3ncnc(Cl)c23)cc1	i	i	i	i	i	i
COc1ccc(-c2noc(CCC(=O)NCc3cccnc3)n2)cc1OC	i	i	i	i	71µM	i
O=C(Nc1ccccc1)Nc1ncc([N+](=O)[O-])s1	i	i	?	i	45µM	i

Screens (PubChem)
